Compound activity deposited in PubChem BioAssay by National Center for Advancing Translational Sciences (NCATS).
aSyn rescue: rescues yeast growth from alpha-synuclein toxicity; Potency, µM (doses to about 46.1 µM), for the others: at the highest dose growth rescue (activation), hits mostly activators; Yeast expressing alpha-synuclein, growth rescue, BacTiter-Glo, 24 h; AID 652106; 0.14% of 370,000 active; note: % of control where 0% means no effect; nearly all actives have a fitted effect of over 65% in size
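Screening used galactose-induced yeast with toxic alpha-synuclein levels, exposed to compound for 24 hr at 30 deg C. Cell growth, read with BacTiter-Glo luminescence, gave the measured signal.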
FUS suppressor: rescues growth of FUS-expressing yeast; 0.24% of 390,000 active; S. cerevisiae FUS-expressing, growth rescue, OD600, 24 h; Potency, µM (doses to about 76.6 µM), most hits filed as activators; AID 1347120;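 note: plate controls were DMSO vehicle for no effect and reference control for full effect; nearly all actives have a fitted effect of over 55% in size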
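Cultures pregrown in 2.5% raffinose medium are shifted to minimal medium containing 2% galactose to express toxic FUS. Compounds are tested at several concentrations. After 24hr at 30C, growth is quantified at 600 nm absorbance.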
Abeta rescue: compounds reversing amyloid beta toxicity in yeast; 0.063% of 410,000 active; Potency, µM (series often up to 46.1 µM), usual class: activators; yeast expressing A-beta42, growth rescue, OD600, 48 h; response scale: 0% DMSO, 100% iron-clioquinol control; note: nearly all actives have a fitted effect of over 55% in size
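Yeast A-beta toxicity model in growth medium with pinned compounds, 48 h at 30 C; growth read as absorbance at 600 nm. Normalized to FeCl3/clioquinol equimolar mix (positive) and DMSO (negative).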
TDP-43 yeast inh: rescues yeast growth from TDP-43 toxicity; Potency, µM (doses to about 46.1 µM), for inactives: at the top dose growth rescue (activation), hits mostly activators; 1.8% of 410,000 active; AID 652104; TDP-43 expressing yeast growth rescue, BacTiter-Glo, 24 h; note: % of control where 0% means no effect; nearly all actives have a fitted effect of over 50% in size
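In this qHTS, compounds that restore growth of yeast expressing TDP-43 appear as activators. Cells (OD600=0.02, galactose medium, raffinose-pregrown) are incubated with compound 24 hr at 30 deg C and growth is quantified by BacTiter-Glo.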
BCR signal inh: blocks chronic active B-cell receptor signaling. Potency, µM (top dose mostly 46.1 µM), for inactives: at the highest dose activity change, negative = inhibition, most hits filed as inhibitors. 0.05% of 340,000 active. AID 493014. ABC-DLBCL IkBa-CBG/CBR reporter, luminescence ratio, 4 h; active = well fitted inhibition curve with a large enough effect in the signal ratio, with a control signal flat, not every such curve was filed as active; inconclusive = small, poorly fitted or top-dose-only effect, or effect the other way, or a change in a side signal; the % refers to the signal ratio;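 note: plate controls were basal doxycycline-induced cells for no effect and cells given 10 µM MG132 for full effect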
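Compounds up to 46 uM were incubated four hours with TMD8 cells whose green CBG68 luciferase is fused to IkappaBalpha; red CBR luminescence normalised the signal, and concentration-effect curves were fitted to fusion, red and ratio data.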
uPA surface inh: cell surface uPA generation inhibition; Potency, µM (doses to about 38.3 µM), inactives show at the top dose activity change, negative = inhibition, hits mostly inhibitors; 0.31% of 330,000 active; cell surface uPA generation assay, qHTS; active = well fitted inhibition curve with a large enough effect; inconclusive = small, poorly fitted or top-dose-only effect; inactive = no such curve, though single readings can be large or run the other way; tested in mouse RAW 264.7 cells; note: % is set by controls: 0 for no effect and ±100 for the full control effect; nearly all actives have a fitted effect of over 55% in size
* hit, by the source's call; i = inactive; ? = inconclusive; nt = no result shown; [ ] = remark or other dose. Compounds with a hit are over-represented: about 2.3% of the library has one in this group of screens. Unless noted, calls come from the whole dose curve; as a rule, active = well fitted curve in the direction sought with a large enough effect; inconclusive = small, poorly fitted or top-dose-only effect, or another doubt; inactive = no such curve, though single readings can be large; an effect the other way counts as inactive or inconclusive. Potency is the fitted concentration of half-maximal effect.

SMILES | aSyn rescue | FUS suppressor | Abeta rescue | TDP-43 yeast inh | BCR signal inh | uPA surface inh
O=c1oc2ccccc2c2c1ccc1ccccc12 | 7% | i | i | 35µM* | 6% | 1%
Cc1cccc2c(C(=O)N3CCN(c4ccccn4)CC3)cc(-c3cccc(Br)c3)nc12 | 12% | ? | i | 18µM* | -1% | ?
COc1ccc(S(=O)(=O)NC2(C(F)(F)F)NC(=O)N(CCc3ccc(OC)c(OC)c3)C2=O)cc1 (stereo unspecified) | -3% | i | i | -16% | -1% | 1%
Cc1nnnn1/C(=C\c1ccccc1)C(=O)OCC(=O)NC1CCCCC1 | 25% | i | ? | -7% | ? | 7.9µM*
COc1ccc(C(=O)/C=C/C(=O)N(Cc2ccc(F)cc2)C(C(=O)NC2CCCCC2)c2ccncc2)c(O)c1 (stereo unspecified) | 25µM* | nt | i | 20µM* | ? | -9%
Cc1ccc(NC(=O)c2ccc(CSc3nnc(C)s3)cc2)c(C)c1 | -1% | i | i | 6% | 9% | -3%
COC(=O)[C@]12C[C@H](CC(=O)NCc3ccc(C)o3)C(=O)N(Cc3ccccc3)C1=C[C@H](COCc1ccccc1)O[C@@H]2C | nt | 35µM* | nt | nt | nt | nt
COc1ccc(-c2nc3ccccc3o2)cc1NC(=O)C(C)Oc1ccc(Cl)cc1Cl (stereo unspecified) | nt | i | i | -29% | nt | nt
COc1ccc(-c2noc(=O)n2Cc2ccccc2F)cc1 | 6% | i | i | 13µM* | ? | -8%
Cn1cc(CN2CCCC(C(=O)Nc3cccc(-n4cccn4)c3)C2)cn1 (stereo unspecified) | 0% | i | i | 7% | 1% | -3%
CCc1ccccc1NC(=S)NCCSc1ccc(Cl)cc1 | -8% | i | i | 13µM* | ? | -2%
Cc1csc2ncnc(N3CCN(C(=S)Nc4ccc(C(F)(F)F)cc4)CC3)c12 | 8% | ? | i | 13µM* | ? | -4%
CC(C)[C@H](NC(=O)c1ccccc1Cl)C(=O)OCC(=O)NC(=O)NC1CCCC1 | 8% | i | i | -8% | 2% | 1%
Cc1cccn2cc(COc3cccc([N+](=O)[O-])c3)nc12 | 3% | i | i | -3%[9.22 µM] | ? | 1%
Cc1ccc(Sc2nnc(-c3ccccc3)cc2C#N)cc1 | 4% | i | i | 21% | 4% | -1%
COc1ccc(C2=CC(=O)C[C@H](c3ccc4c(c3)OCO4)C2)cc1 | 0% | i | i | 11µM* | -1% | -1%
COc1ccc(NC(=O)c2cccc3c(-c4cnn(C)c4)coc23)cc1 | 9% | i | i | 13µM* | nt | nt
CC(=O)c1ccc(NC(=O)c2nc(-c3ccccc3)n(-c3ccc(C)cc3)n2)cc1 | nt | ? | i | 18µM* | nt | nt
Cc1cccc2sc(NC(=O)Cn3cccc3)nc12 | 18% | i | 11µM* | 7% | 12% | 11%
COc1ccc(/C(N)=N/OC(=O)c2ccco2)cc1 | -17% | i | i | 18µM* | -20% | -11%
O=S(=O)(Nc1ccc(Br)cn1)c1ccc(Cl)s1 | 5% | i | i | 11µM* | 11% | 4%
COc1ccc(NC(=O)c2ccc([N+](=O)[O-])s2)c([N+](=O)[O-])c1 | 1% | i | i | 21% | ? | ?
N#Cc1ccc(NC(=S)NC(=O)C2CC2)cc1 | ? | i | i | 13µM* | nt | nt
COC(=O)C1=C(C)N(c2ccc(C)c(C)c2)/C(=C/c2ccc(O)cc2)C1=O | 0% | i | i | -9% | 7% | 8%
COc1ccc(-n2cnc3cc(C(=O)NC4CCCCCC4)ccc32)cc1 | nt | i | i | 35µM* | -1% | nt
SMILES | aSyn rescue | FUS suppressor | Abeta rescue | TDP-43 yeast inh | BCR signal inh | uPA surface inh
CN(C(=O)CSc1nc2ccccc2c(=O)n1C)C1CCS(=O)(=O)C1 (stereo unspecified) | -5% | i | i | -14% | -2% | 0%
CCn1c(SCC(=O)OC(C)C)nnc1-c1ccccc1 | 1% | i | i | 2% | -1% | -2%
Cc1ccc(N2CC(C(=O)Nc3nnc(SCc4ccccn4)s3)CC2=O)cc1 (stereo unspecified) | 1% | i | i | 25% | 2% | 2%
COc1ccc(CNC(=O)c2cc(Nc3ccccc3C)nc3ccccc23)cc1 | nt | i | i | 10% | nt | nt
Cc1nnc(Nc2ccc(F)cc2)c2ccccc12 | 5% | i | i | 7% | -13% | 0%
COc1ccc(Cl)cc1NC(=O)NCC1CCN(C(=O)OC(C)(C)C)CC1 | -11% | 32µM* | i | -12% | -2% | -2%
Cc1ccc(S(=O)(=O)N2CCN(S(=O)(=O)c3ccc(C)cc3)C2c2ccccc2)cc1 | 4% | i | i | -1% | 10% | nt
COc1cccc([C@@H]2CC=C(C(=O)O)[C@H](c3ccc(Br)cc3)N2S(=O)(=O)c2ccc(C)cc2)c1 | -1% | i | i | 35µM* | -5% | 11%
COc1ccc(CC(=O)Nc2nc3c(s2)CC(C)CC3)cc1 (stereo unspecified) | nt | i | ? | 13µM* | nt | nt
Nc1ncc2c(n1)CC(c1ccco1)CC2=O (stereo unspecified) | 1% | i | i | 14µM* | -2% | 0%
COc1cccc(-c2cnc3c(NC=O)cc(-c4ccccc4Oc4ccccc4)cn23)c1 | ? | ? | i | 35µM* | nt | nt
COc1cccc(-c2nnc(NC(=O)c3cccc(F)c3)o2)c1 | 13% | i | i | ? | ? | ?
CC(C)c1ccc(OCC(=O)Nc2ccc(OC(F)(F)F)cc2)cc1 | -9% | i | i | 5% | -7% | 8%
Cc1ccc2nc(N3CCOCC3)c(C=O)cc2c1 | -4% | i | i | -14% | ? | 6%
Cc1ccc(C(=O)NNc2ncnc3c2cnn3C)cc1 | -12% | i | i | -18% | -5% | -1%
Cc1ccccc1OCC(=O)N/N=C/c1cccc(Oc2ccc([N+](=O)[O-])cc2[N+](=O)[O-])c1 | 8% | nt | i | 14% | 2% | 11µM*
NNC(=O)c1ccc(CSc2cccc3cccnc23)cc1 | -2% | i | i | 3% | 0% | -7%
C#CCN(C[C@@H]1[C@@H](OC(=O)NCc2ccc(OC)c(OC)c2)[C@@H](OC(=O)NCc2ccc(OC)c(OC)c2)Cn2c(=O)ccc(=O)n21)S(=O)(=O)c1ccc(C)cc1 | 0% | ? | i | 0% | nt | nt
CC1CCCCN1c1ncnc(N)c1[N+](=O)[O-] (stereo unspecified) | 15% | i | i | 11% | ? | -4%
Oc1c(Cl)cc(Cl)cc1/C=N/Nc1ncc(Br)cn1 | 1µM* | i | i | -1% | ? | 0%
Cn1c(SCC(=O)NC2CCS(=O)(=O)C2)nnc1-c1ccco1 (stereo unspecified) | -11% | i | i | -1% | 5% | 4%
